{
  "source": "PubChem BioAssay (EPA / NIEHS)",
  "note": "Calls of active or inactive are those of the source. The calls were made as follows: active = hit-call score of the fitted dose curve at least 0.9, where 1 is the maximum; inactive = score below 0.9.",
  "data": [
    {"assay": "CCTE_Shafer_MEA_dev_interburst_interval_mean: CCTE's Neural Network Formation Assay for Mean Interburst Interval, Shafer Lab (AID 2284046)", "description": "CCTE_Shafer_MEA_dev assay is conducted using Axion Biosystems 48 well microelectrode array (MEA) plates and Maestro recording system. Each well of the MEA plate contains a grid of 16 microelectrodes embedded in the culture surface. Electrically active cells, such as neurons, can be cultured over the electrodes, and electrical activity in these cells can be recorded extracellularly. The spontaneous firing of neurons is captured from each electrode on a microsecond timescale providing both temporally and spatially precise data. […] The CCTE_Shafer_MEA_dev assay uses primary cultures of rat cortical neurons. Recordings are made on days post-plating 5, 7, 9 and 12. As these cultures mature over time, neural networks develop functional activity and form cohesive networks in which electrical activity can be highly coordinated. CCTE_Shafer_MEA_dev_interburst_interval_mean is 1 of 19 assay components of the CCTE_Shafer_MEA_dev assay. It measures the average time interval between consecutive single-electrode bursts (temporally-clustered groups of action potential firing) during a recording in a microelectrode array (MEA) using Axion Biosystems Maestro 768 channel amplifier with the AxIS adaptive spike detector. The mean inter-burst interval is averaged across the actively bursting electrodes to report a well-mean value. To collapse across multiple recordings made on days post-plating 5, 7, 9 and 12, the trapezoidal area-under-the-curve of the component is calculated.Data from the assay component CCTE_Shafer_MEA_dev_interburst_interval_mean was analyzed into 1 assay endpoint. This assay endpoint, CCTE_Shafer_MEA_dev_interburst_interval_mean, was analyzed in the negative analysis fitting direction relative to DMSO as the negative control and baseline of activity. Using a type of functional reporter, gain or loss-of-signal activity can be used to understand electrical activity.\nOn the day prior to culture, each well was coated thoroughly with 150 uL of 0.05% polyethyleneimine (PEI, Sigma Cat P3143) in 50 mM HEPES (Sigma Cat H7523) at a pH of 8. The plate was incubated at 37C for one hour. PEI was rinsed out with 500 uL of sterile water three times. Plates were stored at 4C until the day of culture. This culture was plated at a seeding density of 1.5 x 10^5 cells/well on a 48-well MEA plate, prepared as described above. Cells were administered via a 25 uL media/laminin ([…]; Sigma Cat L2020-1MG) drop directly onto the microelectrode array, as adding the cells with the laminin results in better attachment than pre-coating with laminin. After 2 hours, an additional 475 uL of cortical media was added and the cells returned to the incubator. Exposure starts at day 0 of plating and is continued over twelve days of network development until the experiment is terminated. Cells are fed with fresh medium on DIV 5 and 9, following the recordings on those days. The entire volume of media in the well is exchanged and any vehicle or compound treatment is renewed. Complete details are found in OP-NHEERL/ISTD/SBB/TJS/2015-03-r0 (available on request, email shafer.tim@epa.gov). Measurement of the electrical activity is non-invasive, and recordings can be made from the same plate over multiple different days of the culture. In cortical neurons, this allows for the measurement of extracellular action potentials over the period during which networks form in the MEA plate.", "values": [
      {"smiles": "O=C1CC2(CCCC2)CC(=O)N1CCCCN1CCN(c2ncccn2)CC1", "outcome": "inactive"},
      {"smiles": "CCCCCC(C)(CC)C(=O)NC", "note": "(stereo not drawn)", "outcome": "inactive"},
      {"smiles": "C[C@@H]1CCO[C@H]2Cn3cc(C(=O)NCc4ccc(F)cc4F)c(=O)c(O)c3C(=O)N12", "AC50": "1.74 µM (active)"},
      {"smiles": "C[C@@H]1CC[C@@H](C(C)(C)O)[C@H](O)C1", "outcome": "inactive"},
      {"smiles": "CN(C)CCCn1cc(C2=C(c3c[nH]c4ccccc34)C(=O)NC2=O)c2ccccc21", "outcome": "inactive"},
      {"smiles": "CC(CNC(=S)[S-])NC(=S)[S-].[Zn+2]", "note": "(stereo not drawn)", "AC50": "50 µM (active)"},
      {"smiles": "BrC1CC(Br)CC(Br)CC(Br)CC(Br)CC(Br)C1", "note": "(stereo not drawn)", "AC50": "4.31 µM (active)"},
      {"smiles": "Cc1[nH]n(C)c(=O)c1C(=O)c1ccc(C(F)(F)F)cc1S(C)(=O)=O", "outcome": "inactive"},
      {"smiles": "c1ccc2c(c1)ccc1c3ccccc3ccc21", "outcome": "inactive"},
      {"smiles": "[O]=[V]([OH])([OH])[OH]", "outcome": "inactive"},
      {"smiles": "CCCCCC=C(C)C(CC)CCO", "note": "(stereo not drawn)", "outcome": "inactive"},
      {"smiles": "CCc1ccccc1", "outcome": "inactive"},
      {"smiles": "c1cc2c3c(c1)ccc1cccc(c13)C2", "outcome": "inactive"},
      {"smiles": "Brc1cc(Br)c(Oc2cc(Br)c(Br)cc2Br)cc1Br", "outcome": "inactive"},
      {"smiles": "CC(=O)N[C@@H](CC(=O)O)C(=O)O", "outcome": "inactive"},
      {"smiles": "CC(C)O", "outcome": "inactive"},
      {"smiles": "CC(C)c1nn(C(=O)NC(C)(C)C)c(=O)n1N", "outcome": "inactive"},
      {"smiles": "F", "outcome": "inactive"}
    ]}
  ]
}
